{"source": "PubChem BioAssay AID492952", "about": "(Southern Research Specialized Biocontainment Screening …, 2010)", "note": "Out of some 2,300 compounds screened, about 1,500 (65%) were called active. The rule behind the calls is not given here. The set was probably picked from earlier hits. Some of the results follow. Where a call stands in place of a potency, no number is given. Potency and affinity values are given separately.", "data": [{"assay": "replicating M. tuberculosis growth inhibition, dose response, non-replicating M. tuberculosis project, H37Rv (AID 492952);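 note: Mycobacterium tuberculosis grown in culture; growth inhibition read after a week of incubation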", "conditions": "series mostly up to 50 µM", "values": [{"smiles": "CN(C)/C=C1/C(=O)N(c2ccc([N+](=O)[O-])cc2)N=C1c1ccccc1", "outcome": "inactive"}, {"smiles": "Cc1cc2cc(CNC(=O)C3CCCC3)ccc2n1C", "outcome": "inactive"}, {"smiles": "CC1(C)Oc2ccc(NC(=O)C3COc4ccccc4O3)cc2O1", "note": "(stereo unspecified)", "outcome": "inactive"}, {"smiles": "S=C(Nc1ccc2c(c1)OCO2)Nc1ccc2c(c1)OCO2", "outcome": "inactive"}, {"smiles": "O=C(c1ccccc1)n1c(=O)c(F)cn(COCCBr)c1=O", "outcome": "inactive"}, {"smiles": "O=C(CCc1ccccc1F)N1CCN(c2ccccc2)CC1", "outcome": "inactive"}, {"smiles": "COc1ccc([N+](=O)[O-])c(S(=O)(=O)c2ccc(Cl)cc2)n1", "outcome": "inactive"}, {"smiles": "CCOC(=O)N1CCC(NS(=O)(=O)c2cc3c(cc2Cl)NC(=O)CO3)CC1", "outcome": "inactive"}, {"smiles": "O=C(Cc1ccccc1)Nc1ccc(C(=O)NCC2COc3ccccc3O2)cc1", "note": "(stereo unspecified)", "outcome": "inactive"}, {"smiles": "O=C(Nc1ncc2c(n1)-c1ccccc1OC2)c1ccc(F)cc1", "outcome": "inactive"}, {"smiles": "O=C(Nc1sc2c(c1C(=O)O)CCCC2)c1ccc(F)cc1", "outcome": "inactive"}, {"smiles": "O=C(CCc1ccccc1)N/N=C/c1cc(Br)ccc1O", "outcome": "inactive"}, {"smiles": "COc1ccc(N/N=C/c2c(C(=O)O)ccc3ccccc23)cc1", "outcome": "inactive"}, {"smiles": "O=C(Nc1nccs1)c1ccc(Br)cc1", "outcome": "inactive"}, {"smiles": "CC(C)c1nnc(NC(=O)c2sc3ccccc3c2Cl)s1", "outcome": "inactive"}, {"smiles": "C=C1Cn2c(nnc2-c2ccc(Cl)cc2)S1", "outcome": "inactive"}, {"smiles": "COc1ccc(N=N/C(=C\\O)C(=O)c2ccco2)cc1", "outcome": "inactive"}, {"smiles": "Clc1ccc(Cc2nnc(-c3cccs3)o2)cc1", "outcome": "inactive"}, {"smiles": "COCc1[nH]nc2c1C(c1sccc1C)C(C#N)=C(N)O2", "note": "(stereo unspecified)", "outcome": "inactive"}, {"smiles": "Cc1cccc(NC(=O)c2cc3ccccc3oc2=O)c1", "outcome": "inactive"}, {"smiles": "O=C(COC(=O)c1cc2ccccc2oc1=O)Nc1ccc(F)cc1F", "outcome": "inactive"}, {"smiles": "Cc1cccc(NC(=O)COC(=O)c2cc3ccccc3oc2=O)c1", "outcome": "inactive"}, {"smiles": "O=C(NCc1ccccc1)c1cc2ccccc2oc1=O", "outcome": "inactive"}, {"smiles": "NNC(=O)CNC(=O)C12CC3CC(CC(C3)C1)C2", "outcome": "inactive"}, {"smiles": "COc1ccc2c(c1)C(=C(C#N)C#N)C(=O)N2CCc1ccccc1", "outcome": "inactive"}, {"smiles": "COc1ccc(OC(=O)C(C)N2C(=O)c3ccccc3C2=O)cc1", "note": "(stereo unspecified)", "outcome": "inactive"}, {"smiles": "CCN1/C(=C(\\O)c2ccccc2)C(=O)c2ccccc2S1(=O)=O", "outcome": "inactive"}, {"smiles": "Cc1cccc2nc(CSc3nc4cc([N+](=O)[O-])ccc4s3)cn12", "outcome": "inactive"}, {"smiles": "CC(C)CN1C(=O)CC(Sc2ccccc2C(=O)O)C1=O", "note": "(stereo unspecified)", "outcome": "inactive"}, {"smiles": "COc1cc(CNC2CCCC2)cc(Cl)c1OCc1ccc(F)cc1", "outcome": "inactive"}, {"smiles": "COc1ccc(CCCC(=O)NCc2ccccc2)cc1C", "outcome": "inactive"}, {"smiles": "NC(=O)C1(N2CCCCC2)CCN(C2CC(=O)N(CCc3ccccc3)C2=O)CC1", "note": "(stereo unspecified)", "outcome": "inactive"}, {"smiles": "CCCCCCOc1ccc(C(=O)O)cc1C#N", "outcome": "inactive"}, {"smiles": "O=C(NCc1ccco1)c1nc2ccccc2s1", "outcome": "inactive"}, {"smiles": "CC(C)(C)CC(=O)NC(=S)NCc1ccco1", "outcome": "inactive"}, {"smiles": "COc1ccc(S(=O)(=O)N(C(C)=O)c2ccc(OC(C)=O)c3ccccc23)cc1[N+](=O)[O-]", "outcome": "inactive"}, {"smiles": "Cc1nc2scc(-c3ccccc3)c2c(=O)o1", "outcome": "inactive"}, {"smiles": "CCOC(=O)c1ccc(NC(=O)NS(=O)(=O)c2ccc(C)cc2)cc1", "outcome": "inactive"}, {"smiles": "CCOC(=O)c1ccc(NC(=O)CCSCCc2ccccn2)cc1", "outcome": "inactive"}, {"smiles": "O=C(NNc1ccc([N+](=O)[O-])cc1)C1CC2CCCC(C1)C2=O", "note": "(stereo unspecified)", "outcome": "inactive"}, {"smiles": "Cc1ccc(CCC(=O)Nc2ccc([N+](=O)[O-])cc2)o1", "outcome": "inactive"}, {"smiles": "CC(NC(=O)c1cccc(F)c1)C1CC2CCC1C2", "note": "(stereo unspecified)", "outcome": "inactive"}, {"smiles": "O=C(N/N=C/C=C/c1ccccc1)c1cccs1", "outcome": "inactive"}, {"smiles": "O=C(Nc1cccnc1)c1cc(Cl)ccc1Cl", "outcome": "inactive"}, {"smiles": "Cn1c(-c2cccc([N+](=O)[O-])c2)cnc1NCc1cccc(F)c1", "outcome": "inactive"}, {"smiles": "Cc1ccccc1C1=N/C(=C/c2cccnc2)C(=O)O1", "outcome": "inactive"}, {"smiles": "O=C1OC(/C=C/c2ccccc2)=NC/1=C\\c1cccnc1", "outcome": "inactive"}, {"smiles": "O=C(COc1ccc2ccccc2c1Br)N1CCCC1", "outcome": "inactive"}, {"smiles": "Cc1cc(OCCCn2ccnc2)ccc1C(C)C", "outcome": "inactive"}, {"smiles": "O=S(=O)(c1ccc(Cl)c2ccccc12)N1CCCC1", "outcome": "inactive"}, {"smiles": "Cc1ccc(C(=O)COC(=O)CCc2ccc(S(=O)(=O)N3CCCCC3)cc2)cc1", "outcome": "inactive"}, {"smiles": "O=C(COc1c(Br)cc(Br)c2cccnc12)N1CCCCC1", "outcome": "inactive"}, {"smiles": "CCOC(=O)C1CCCN(Cc2nc(Cc3ccccc3Cl)no2)C1", "note": "(stereo unspecified)", "outcome": "inactive"}, {"smiles": "COc1cc(NC(=O)N2CCOCC2)cc(OC)c1", "outcome": "inactive"}, {"smiles": "Cc1cc(C)nc(SC2CC(=O)N(c3ccc(C)c(C)c3)C2=O)n1", "note": "(stereo unspecified)", "outcome": "inactive"}, {"smiles": "CC(=O)Nc1ccc(NC(=O)[C@@H]2CCCC[C@@H]2C(=O)O)cc1", "outcome": "inactive"}, {"smiles": "Cc1nc(C(=O)Nc2ccccc2)sc1C(=O)Nc1ccccc1", "outcome": "inactive"}, {"smiles": "NC(N)=N/N=C/c1cc([N+](=O)[O-])ccc1O", "outcome": "inactive"}, {"smiles": "NC(=O)N/N=C\\c1cc(Br)ccc1O", "outcome": "inactive"}, {"smiles": "O=C1N=c2ccccc2=C1c1c(O)n(-c2cccc(F)c2)[nH]c1=O", "outcome": "inactive"}, {"smiles": "Cc1ccc(C(=O)O/N=C(\\N)c2cccc([N+](=O)[O-])c2)cc1", "outcome": "inactive"}, {"smiles": "N/C(=N\\OC(=O)c1cccc2ccccc12)c1cccnc1", "outcome": "inactive"}, {"smiles": "N/C(=N\\OC(=O)c1cccc(Br)c1)c1ccc([N+](=O)[O-])cc1", "outcome": "inactive"}, {"smiles": "O=C(Cc1c(F)cccc1Cl)Nc1ncc([N+](=O)[O-])s1", "outcome": "inactive"}, {"smiles": "CCCNC(=O)NC(=O)COc1ccc2oc3ccccc3c2c1", "outcome": "inactive"}, {"smiles": "O=C(COc1ccccc1)Nc1ccc(F)cc1", "outcome": "inactive"}, {"smiles": "N#CC1=C(N)Oc2c(ccc3cccnc23)C1c1ccccc1", "note": "(stereo unspecified)", "outcome": "inactive"}, {"smiles": "O=C(NCCc1cccc(Cl)c1)c1cc2ccccc2oc1=O", "outcome": "inactive"}, {"smiles": "COCCCC1CCN(Cc2nc(-c3ccccc3)no2)CC1", "outcome": "inactive"}, {"smiles": "CC(C)(C)OC(=O)NCCC(=O)Oc1ccc2ccc(=O)oc2c1", "outcome": "inactive"}, {"smiles": "O=C(NC(=S)Nc1ccc(F)cc1)C1CCCCC1", "outcome": "inactive"}, {"smiles": "O=C(N/N=C/c1cccc([N+](=O)[O-])c1O)c1cccs1", "outcome": "inactive"}, {"smiles": "O=C(O)c1ccccc1C(=O)NNc1ccc(Cl)cc1", "outcome": "inactive"}, {"smiles": "O=C(O)c1ccccc1-c1ccccc1C(=O)Nc1nc2ccccc2s1", "outcome": "inactive"}, {"smiles": "O=C(NCCN1C(=O)S/C(=C\\c2ccccc2F)C1=O)C1CCN(S(=O)(=O)c2cccs2)CC1", "outcome": "inactive"}, {"smiles": "O=S(=O)(Nc1ccc(O)c2ccccc12)c1ccc(F)cc1", "outcome": "inactive"}]}]}
